AmpC inh detg: qHTS Inhibitors of AmpC Beta-Lactamase (assay with detergent). P00811. AmpC hydrolysis of nitrocefin, absorbance 480 nm, 0.01% Triton. Potency, µM (series often up to 114 µM), inactives show at the highest dose activity change, negative = inhibition, most hits filed as inhibitors. 0.041% of 370,000 active. AID 485294, 2010;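 note: 0% = no-compound wells and -100% = no-enzyme wells; nearly all actives have a fitted effect of over 25% in size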
Target sequence (P00811 whole entry, looked up): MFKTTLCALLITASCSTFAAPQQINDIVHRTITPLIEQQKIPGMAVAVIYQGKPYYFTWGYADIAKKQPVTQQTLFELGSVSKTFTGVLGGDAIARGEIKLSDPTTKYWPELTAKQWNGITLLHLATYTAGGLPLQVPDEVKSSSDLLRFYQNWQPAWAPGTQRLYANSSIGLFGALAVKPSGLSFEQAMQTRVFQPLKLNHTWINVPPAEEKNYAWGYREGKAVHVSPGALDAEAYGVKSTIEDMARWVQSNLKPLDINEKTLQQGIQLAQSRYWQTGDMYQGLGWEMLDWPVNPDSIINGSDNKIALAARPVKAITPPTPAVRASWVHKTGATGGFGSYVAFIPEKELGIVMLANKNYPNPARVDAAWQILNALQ
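20 mM phosphate pH 7.0 + 0.01% (detergent screen) or 0.0001% Triton X-100; 5.3 nM AmpC reagent; cpd preinc 15 min RT; nitrocefin (800 uM stock) to start; A480 q20 s × 4 min; Activity was normalised to no-enzyme and no-compound control wells.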
Sm TGR block: qHTS Assay for the Inhibitors of Schistosoma Mansoni Peroxiredoxins; 3% of 360,000 active; purified TGR, DTNB reduction, TNB absorbance 405 nm; AID 485364, 2010; Schistosoma mansoni thioredoxin glutathione reductase (TGR), Q962Y6; Potency, µM (titrated, usually from 114 µM), without a hit: top-dose activity change, negative = inhibition, usual class: inhibitors; note: % is set by controls: 0 for no effect and ±100 for the full control effect; nearly all actives have a fitted effect of over 60% in size
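First, TGR (20 nM dispensed) and NADPH were mixed with compound. Second, a 15 min room-temperature incubation followed. Third, further NADPH and then DTNB were added to start the reaction. Finally, TNB absorbance was monitored kinetically.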
RE007 growth inh: qHTS Assay for Inhibitors of the HIV-1 protein Vpr | S. pombe RE007 Vpr strain, BacTiter-Glo ATP luminescence, 24 h | Potency, µM (series often up to 92.2 µM), inactives show top-dose activity change, negative = less growth, usual class: inhibitors | 0.21% of 360,000 active | AID 651644, 2012; active = well fitted falling curve with a large enough effect; inconclusive = small, poorly fitted or top-dose-only effect; inactive = no such curve, though single readings can be large or run the other way; note: % is set by controls: 0 for no effect and ±100 for the full control effect; nearly all actives have a fitted effect of over 50% in size
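Fission yeast RE007 carrying one integrated HIV-1 vpr copy, seeded at OD 0.01 in PMG+AL medium with 23 nL pinned compound. Grown 24 h at 30 degrees; viability read by BacTiter-Glo luminescence after 5 min.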
SARS PLpro yeast: qHTS of Yeast-based Assay for SARS-CoV PLP. AID 485353, 2010. 0.19% of 330,000 active. S. cerevisiae expressing SARS-CoV PLpro, growth rescue. Potency, µM (top dose mostly 32.9 µM), without a hit: at the top dose activity, positive = growth rescue, actives largely listed as activators; calls by dose curve; note: 0% is about no effect; nearly all actives have a fitted effect of over 55% in size
AmpC no deterg: qHTS Inhibitors of AmpC Beta-Lactamase (assay without detergent) | 0.52% of 330,000 active | Potency, µM (series often up to 57.1 µM), for inactives: at the top dose activity change, negative = inhibition, actives largely listed as inhibitors | P00811 | AmpC nitrocefin hydrolysis, absorbance 480 nm, 0.0001% Triton;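 note: plate controls were no compound for no effect and no enzyme for full effect; nearly all actives have a fitted effect of over 20% in size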
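AmpC (5.3 nM in the dispensed reagent) in 20 mM phosphate pH 7.0 with 0.01% (detergent screen) or 0.0001% Triton X-100 was preincubated with compounds for 15 min at room temperature. Nitrocefin was then added from an 800 uM solution, and hydrolysis was followed at 480 nm.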
Tb PYK inh: qHTS of Trypanosoma Brucei Inhibitors. pyruvate kinase (Trypanosoma brucei), Q57TT1. TbPYK enzyme, Kinase-Glo Plus ATP luminescence, 45 min. Potency, µM (titrated, usually from 76.8 µM), for inactives: at the highest dose activity, negative = inhibition, most hits filed as inhibitors. 0.12% of 410,000 active; note: % is set by controls: 0 for no effect and ±100 for the full control effect; nearly all actives have a fitted effect of over 50% in size
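TbPYK + substrate in 50 mM TEA pH 7.2, 100 mM KCl, 10 mM MgCl2, 0.05% BSA, 0.01% Tween-20; cpd pinned; ADP 130 uM final; 45 min RT; Kinase-Glo Plus 10 min; luminescence endpoint.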
* hit, by the source's call; ? = inconclusive; · = no result given; [ ] = dose if it differs, or a comment. This is a sample that favours compounds with a hit; in the whole collection about 3.3% have one here. Unless noted, calls come from the whole dose curve; as a rule, active = well fitted curve in the direction sought with a large enough effect; inconclusive = small, poorly fitted or top-dose-only effect, or another doubt; inactive = no such curve, though single readings can be large; an effect the other way counts as inactive or inconclusive. Potency is the fitted concentration of half-maximal effect.

SMILES | AmpC inh detg | Sm TGR block | RE007 growth inh | SARS PLpro yeast | AmpC no deterg | Tb PYK inh
Cc1ccc(-n2nc(C(=O)N3CCCCC3C)c(=O)n(C)c2=O)cc1 (stereo not given) | 31% | 2% | · | · | · | -3%
O=CC1=C(N2CCOCC2)/C(=C\c2ccccc2)CC1 | 2% | 25µM* | ? | 3% | -38% | -7%
COc1cccc(CNC(=O)NCc2noc3ccc(C)cc23)c1 | -7% | 0% | · | · | · | -8%
CCOc1cc(C(=O)Nc2ccc(-c3nc4ncccc4o3)cc2C)cc(OCC)c1OCC | -3% | -1% | · | · | · | -3%
Cc1ccsc1/C=N/Nc1nc(=O)[nH]nc1C | 1% | -5% | 13µM* | -3% | -1% | ?
Cc1nc([N+](=O)[O-])c(Sc2nc3ccccc3[nH]2)n1Cc1ccccc1 | -5% | 20µM* | -26% | 5% | -45% | -11%
CCc1ccc(S(=O)(=O)/N=C2\C=C(Nc3ccc(O)cc3)C(=O)c3ccccc32)cc1 | -14% | -22% | -27% | -15% | -35% | ?
CC(=O)Nc1ccc(N2Cc3ccccc3C2)cc1 | ? | 13µM* | 9% | -3% | 46% | -32%
Cc1ccc(C2C3=C(CCCC3=O)N=C3c4ccccc4C(=O)C32)cc1 (stereo not given) | -3% | -21% | 9% | -4% | 18µM* | -21%
CCOC(=O)/C(C(=O)Nc1ccccc1Cl)=C1/NC(C)(C)Cc2ccccc21 | 1% | 14% | 10% | 1% | 1% | 1%
O=C1CC(c2ccccc2)Sc2ccccc2N1Cc1ccc(F)cc1 (stereo not given) | 1% | 6% | · | · | · | -1%
COc1ccc(-n2c(SCC(=O)NCc3ccc(Cl)cc3)nc3ccsc3c2=O)cc1 | 3% | -17% | · | · | · | -1%
COc1cc2[nH]c(=O)n(CCCCCC(=O)N3CCN(c4ccc(Cl)cc4)CC3)c(=O)c2cc1OC | ? | -3% | · | · | · | 4%
CC/C=C\C/C=C\C/C=C\C/C=C\C/C=C\CCCC(=O)O | · | · | · | · | · | -18%
COc1ccccc1N1C(=O)c2ccc(C(=O)Nc3ccc(C(=O)O)cc3)cc2C1=O | -5% | 89µM* | 2% | 2% | -17% | -3%
Cc1ccc(NC(=O)c2c(C)oc3c2C2=NCCN2C=N3)cc1F | -2% | -8% | · | · | · | -4%
CCCCOC(=O)c1ccc(OC(=O)c2sc3ncn(Cc4cccc(F)c4)c(=O)c3c2C)cc1 | -6% | 9% | · | · | · | -1%
O=C1/C(=C/c2ccncc2)CCC/C1=C\c1ccncc1 | ? | 11µM* | ? | -34% | -25% | -14%
Cn1c(Cc2ccc3c(c2)OCO3)nnc1SCC(=O)N1CCc2ccccc2C1 | -12% | 45µM* | 17% | 5% | 25% | -17%
Nc1cc2c(cc1O)CCCC2 | -1% | 40µM* | 3% | 0% | -57% | -25%
Oc1ccc(C2CNCc3sccc32)cc1O (stereo not given) | ? | 35µM* | 2%[18.4 µM] | · | -30% | -16%
COc1ccc(C(CNC(=O)c2ccco2)N2CCOCC2)cc1 (stereo not given) | -3% | -4% | -3% | 0% | -19% | -3%
Cc1c(Cl)cnc(NC(=O)COC(=O)/C=C/c2ccco2)c1Cl | ? | 10µM* | 2% | 11% | -31% | -22%
COc1ccc(CN2C(=O)NC(=O)/C(=C\c3cc(OC)c(OC)c(OC)c3)C2=O)cc1 | ? | 13µM* | 4% | 0% | -13% | -20%
CN(C)CCN(C(=O)c1ccc(N2C(=O)CCC2=O)cc1)c1nc2cc3c(cc2s1)OCO3 | 2% | 20µM* | -11% | 0% | 3% | -16%
SMILES | AmpC inh detg | Sm TGR block | RE007 growth inh | SARS PLpro yeast | AmpC no deterg | Tb PYK inh
O=C(Cn1ncc2c3ccccc3n(Cc3cccc(Cl)c3)c2c1=O)NCCCN1CCCCC1 | 15% | 10% | · | · | · | 0%
CCCCc1ccc(-n2nc3cc(C)c(NC(=O)Cc4ccccc4)cc3n2)cc1 | -4% | -17% | · | · | · | 4%
Nc1c(C(=O)NCc2ccco2)c2nc3ccccc3nc2n1Cc1ccccc1 | 1% | 28µM* | -4% | -5% | 1% | -1%
COc1ccc(/C=N/OCC(=O)N=Nc2c(O)[nH]c3ccc(Br)cc23)cc1 | ? | -1% | 0% | -4% | 1µM* | 2%
N#CC1=C2SCN(Cc3ccccc3)CN2C(=O)CC1c1ccccc1F (stereo not given) | ? | -30% | -12% | 3% | -24% | ?
CC(=O)Nc1ccc(N2CCCC2)cc1 | -6% | 35µM* | 1% | 7% | 41% | -8%
O=C(Cn1ncc(Cl)c(Cl)c1=O)NC1CCCCC1 | 7% | 25µM* | -23% | -30% | -18% | -2%
CCOc1ccc(N2C(=O)CC(SCCN)C2=O)cc1 (stereo not given) | ? | ? | 20µM* | -9% | -2% | 0%
CN1CCN(Cc2nc3ccccc3c(=O)n2CC#N)CC1 | -7% | 5% | -7% | 1% | -19% | 0%
Cc1cc(-c2ccc(C)c(S(=O)(=O)NCc3cccs3)c2)on1 | 2% | 8% | · | · | · | 6%[15.4 µM]
CCc1ccc(S(=O)(=O)/N=C2\C=CC(=O)c3ccccc32)cc1 | -4% | 8.9µM* | · | -5% | 16µM* | ·
Cc1cccc(CSCc2ccc(C(=O)O)o2)c1 | -8% | 50µM* | 0% | 1% | -20% | 2%
CC1CCCCN1CCCNC(=O)c1[nH]c2ccccc2c1Sc1ccc(Cl)cc1 (stereo not given) | 10% | -6% | · | · | · | -1%
CC1NC(=O)NC1CCCCCC(=O)NCCc1ccccc1 (stereo not given) | -13% | 32µM* | 13% | 2% | 88% | -3%
Cc1ccccc1CNC(=O)c1ccc(NC(=O)c2nsc3ccccc23)cc1 | -8% | 25µM* | · | · | · | -12%
CC1=C(C#N)c2nc(N)c(C#N)c(C)c2/C1=C\c1ccc(-c2ccccc2C(=O)O)o1 | 3% | 25µM* | 1% | 3% | -53% | -8%
c1ccc(-c2cnc(CSc3ncnc4sccc34)o2)cc1 | -1% | 10µM* | -5% | -49% | -13% | -12%
CC(NC(=O)c1ccco1)C1CCCO1 (stereo not given) | -9% | 5% | -16% | 8% | -8% | -10%
O=S(=O)(c1ccccc1)c1ccc(NCc2ccco2)cc1 | -13% | ? | 11% | 4% | -56% | -2%
